# Measurements taken from the supplement of paper PMC4022240.
# ± gives the standard deviation.
# T1: HaloTag-ATRX ADD domain (163-292)
# T1 chain: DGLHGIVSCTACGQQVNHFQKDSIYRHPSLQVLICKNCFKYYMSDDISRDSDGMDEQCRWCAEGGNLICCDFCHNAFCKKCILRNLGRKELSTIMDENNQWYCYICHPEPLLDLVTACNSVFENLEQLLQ
# Legend:
# Assay in all cases: peptide microarray binding signal (635 nm), min-max normalized on array (fraction of array maximum); higher = stronger binding
# Conditions in all cases: peptide region: H3 20-32
# [1] = molecular target: T1, HaloTag-ATRX ADD domain (163-292)
# Method in brief: (§1)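 Histone 13-mer peptide–cellulose conjugates were printed in triplicate on nitrocellulose with a Cy3 tracer, then blocked overnight at 4°C. Arrays were probed for 1 h at 4°C with biotin-labelled HaloTag reader fusions (10 nM to 1 μM) plus streptavidin-Alexa Fluor 647, or with rabbit histone antibodies (1:10,000 to 1:2,000) plus anti-rabbit Alexa 647. An Axon GenePix 4000B scanned 635 nm for signal and 532 nm for misprints. Binding signal is the triplicate-spot mean intensity, min-max scaled per library.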
# [2] = molecular target: HaloTag-ING2 PHD (mouse Ing2 200-280)
# Method in brief: as §1
# [3] = molecular target: anti-H3K4me3 antibody ab8580
# Method in brief: as §1
# [4] = molecular target: anti-H3K9me3 antibody ab8898
# Method in brief: as §1
# [5] = peptide modifications: H3K23ac H3K27me2, binder concentration: 1:2,000 dilution
# [6] = peptide modifications: H3K23ac H3K27me2, binder concentration: 1:10,000 dilution
# [7] = peptide modifications: H3K23me1 H3K27me2, binder concentration: 1:2,000 dilution
# [8] = peptide modifications: H3K23me1 H3K27me2, binder concentration: 1:10,000 dilution
# [9] = peptide modifications: H3K23me1, binder concentration: 1:2,000 dilution
# [10] = peptide modifications: H3K23me1, binder concentration: 1:10,000 dilution
# [11] = peptide modifications: H3K23me1 H3K27me1, binder concentration: 1:2,000 dilution
# [12] = peptide modifications: H3K23me1 H3K27me1, binder concentration: 1:10,000 dilution
# [13] = peptide modifications: H3K23ac H3K27ac, binder concentration: 1:2,000 dilution
# [14] = peptide modifications: H3K23ac H3K27ac, binder concentration: 1:10,000 dilution
binder,measurement,setting,value
LATKAARKSAPAT [H3 20-32 L A T Kac A A R Kme2 S A P A T],peptide microarray binding signal,"[1]; peptide modifications: H3K23ac H3K27me2, binder concentration: 50 nM",0.00426 ± 0.0002
same,peptide microarray binding signal,"[1]; peptide modifications: H3K23ac H3K27me2, binder concentration: 500 nM",0.00929 ± 0.0011
same,peptide microarray binding signal,"[2]; peptide modifications: H3K23ac H3K27me2, binder concentration: 10 nM",0.0152 ± 0.0015
same,peptide microarray binding signal,"[2]; peptide modifications: H3K23ac H3K27me2, binder concentration: 100 nM",0.0206 ± 0.00053
same,peptide microarray binding signal,[3]; [5],0.00765 ± 0.0019
same,peptide microarray binding signal,[3]; [6],0.00719 ± 0.00029
same,peptide microarray binding signal,[4]; [5],0.00344 ± 0.001
same,peptide microarray binding signal,[4]; [6],0.00329 ± 0.00032
LATKAARKSAPAT [H3 20-32 L A T Kme A A R Kme2 S A P A T],peptide microarray binding signal,"[1]; peptide modifications: H3K23me1 H3K27me2, binder concentration: 50 nM",0.00395 ± 5.6e-05
same,peptide microarray binding signal,"[1]; peptide modifications: H3K23me1 H3K27me2, binder concentration: 500 nM",0.002619 ± 2.1e-05
same,peptide microarray binding signal,"[2]; peptide modifications: H3K23me1 H3K27me2, binder concentration: 10 nM",0.00537 ± 9.5e-05
same,peptide microarray binding signal,"[2]; peptide modifications: H3K23me1 H3K27me2, binder concentration: 100 nM",0.00539 ± 7.3e-05
same,peptide microarray binding signal,[3]; [7],0.00217 ± 0.00021
same,peptide microarray binding signal,[3]; [8],0.00331 ± 4.7e-05
same,peptide microarray binding signal,[4]; [7],0.0018 ± 6.4e-05
same,peptide microarray binding signal,[4]; [8],0.00161 ± 3.1e-05
LATKAARKSAPAT [H3 20-32 L A T Kme A A R K S A P A T],peptide microarray binding signal,"[1]; peptide modifications: H3K23me1, binder concentration: 50 nM",0.0042 ± 0.00011
same,peptide microarray binding signal,"[1]; peptide modifications: H3K23me1, binder concentration: 500 nM",0.00714 ± 0.00042
same,peptide microarray binding signal,"[2]; peptide modifications: H3K23me1, binder concentration: 10 nM",0.0107 ± 0.00011
same,peptide microarray binding signal,"[2]; peptide modifications: H3K23me1, binder concentration: 100 nM",0.0176 ± 0.00097
same,peptide microarray binding signal,[3]; [9],0.00564 ± 0.0011
same,peptide microarray binding signal,[3]; [10],0.0116 ± 0.0039
same,peptide microarray binding signal,[4]; [9],0.00267 ± 0.00032
same,peptide microarray binding signal,[4]; [10],0.00242 ± 0.00013
LATKAARKSAPAT [H3 20-32 L A T Kme A A R Kme S A P A T],peptide microarray binding signal,"[1]; peptide modifications: H3K23me1 H3K27me1, binder concentration: 50 nM",0.00404 ± 0.00027
same,peptide microarray binding signal,"[1]; peptide modifications: H3K23me1 H3K27me1, binder concentration: 500 nM",0.00976 ± 0.00044
same,peptide microarray binding signal,"[2]; peptide modifications: H3K23me1 H3K27me1, binder concentration: 10 nM",0.015 ± 0.00066
same,peptide microarray binding signal,"[2]; peptide modifications: H3K23me1 H3K27me1, binder concentration: 100 nM",0.0215 ± 0.0021
same,peptide microarray binding signal,[3]; [11],0.0102 ± 0.0036
same,peptide microarray binding signal,[3]; [12],0.01 ± 0.00092
same,peptide microarray binding signal,[4]; [11],0.00488 ± 0.00067
same,peptide microarray binding signal,[4]; [12],0.0045 ± 0.00019
LATKAARKSAPAT [H3 20-32 L A T Kac A A R Kac S A P A T],peptide microarray binding signal,"[1]; peptide modifications: H3K23ac H3K27ac, binder concentration: 50 nM",0.0196 ± 0.0013
same,peptide microarray binding signal,"[1]; peptide modifications: H3K23ac H3K27ac, binder concentration: 500 nM",0.0397 ± 0.0034
same,peptide microarray binding signal,"[2]; peptide modifications: H3K23ac H3K27ac, binder concentration: 10 nM",0.0424 ± 0.0038
same,peptide microarray binding signal,"[2]; peptide modifications: H3K23ac H3K27ac, binder concentration: 100 nM",0.0536 ± 0.0026
same,peptide microarray binding signal,[3]; [13],0.0164 ± 0.0012
same,peptide microarray binding signal,[3]; [14],0.0172 ± 0.00041
same,peptide microarray binding signal,[4]; [13],0.016 ± 0.002
same,peptide microarray binding signal,[4]; [14],0.00848 ± 0.00094
